According to the supplement of paper PMC3334620:
Whole data set: some 33,000 sequences, median “E-score (-0.5 to 0.5)” near -0.0014, cut for the highest 2% near 0.25. What follows is part of a selection rich in the highest values, with near analogues and random picks from the rest.

The sequences below were run against T1, Cad1 (UniProt P24813) (assay: PBM E-score (8-mer binding enrichment) (E-score (-0.5 to 0.5)); higher = stronger / more preferred TF binding). Settings: protein concentration: 100 nM; construct: GST-full length.
T1 sequence: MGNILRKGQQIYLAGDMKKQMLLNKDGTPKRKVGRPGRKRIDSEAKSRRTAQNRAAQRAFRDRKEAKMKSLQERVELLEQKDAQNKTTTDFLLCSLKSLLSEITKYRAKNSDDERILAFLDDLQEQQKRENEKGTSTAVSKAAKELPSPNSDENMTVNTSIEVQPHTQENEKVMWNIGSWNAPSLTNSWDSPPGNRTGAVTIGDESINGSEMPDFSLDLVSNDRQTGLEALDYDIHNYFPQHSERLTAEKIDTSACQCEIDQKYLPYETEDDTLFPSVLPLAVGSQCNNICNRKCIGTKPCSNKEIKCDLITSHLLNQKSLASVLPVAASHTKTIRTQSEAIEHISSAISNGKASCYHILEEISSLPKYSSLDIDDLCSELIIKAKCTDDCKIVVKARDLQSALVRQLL
Description: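 Universal 'all 10-mer' protein binding microarrays (Agilent AMADID 015681) probed with GST-tagged S. cerevisiae TFs (full-length or DBD) made by in vitro transcription/translation (PURExpress), about 100-200 nM. Bound TF was detected with fluorescent anti-GST. Each ungapped 8-mer (which stands for itself and its reverse complement) is scored by the PBM enrichment score (E-score), a modified Wilcoxon-Mann-Whitney statistic from -0.5 to +0.5, computed with the Universal PBM Analysis Suite. Scale: above 0.35 generally sequence-specific binding.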
In the case of AGTTAGTC, the “PBM E-score” value is reported as -0.0819.
For AGAGTTTG, the “PBM E-score” value was 0.0139.
AGAAATTA was tested, and the “PBM E-score” value was 0.296.
In the case of AATGCATA, the “PBM E-score” value is reported as 0.0741.
With ACCGTCTC the “PBM E-score” value was 0.138.
With ATTAACAA the “PBM E-score” value was 0.201.
CAAGATTG was tested, and the “PBM E-score” value was -0.0156.
For CGTTGGTA, the “PBM E-score” value was 0.141.
In the case of CGATAATC, the “PBM E-score” value is reported as -0.016.
In the case of GTTATCAA, the “PBM E-score” value is reported as 0.129.
AGTAATTG was tested, and the “PBM E-score” value was 0.0751.
TGCTAGCA was tested, and the “PBM E-score” value was 0.263.
With CAATATTC the “PBM E-score” value was 0.0508.
For GTATAAGA, the “PBM E-score” value was -0.0708.
For CCTACCGC, the “PBM E-score” value was -0.0896.
For TGTATAAA, the “PBM E-score” value was 0.028.
With AACGATAC the “PBM E-score” value was 0.0534.
For AATACTAA, the “PBM E-score” value was 0.253.
For ACTAATGC, the “PBM E-score” value was 0.275.
In the case of AGGCAAAC, the “PBM E-score” value is reported as -0.106.
For ATACTAAA, the “PBM E-score” value was 0.231.
With GGACGTCA the “PBM E-score” value was -0.159.
In the case of ACTCGAGA, the “PBM E-score” value is reported as -0.0156.
For AGTTATAT, the “PBM E-score” value was 0.101.
AATTATAT was tested, and the “PBM E-score” value was 0.29.
In the case of ACAGCGCC, the “PBM E-score” value is reported as -0.0091.
CTTAATTA was tested, and the “PBM E-score” value was 0.152.
For CGGGGGAG, the “PBM E-score” value was -0.432.
For CCCGCCGA, the “PBM E-score” value was -0.0624.
With AGGTCTCG the “PBM E-score” value was -0.2.
With ATTGGTCC the “PBM E-score” value was 0.0438.
In the case of GAGCTAGA, the “PBM E-score” value is reported as -0.178.
In the case of AAATATGA, the “PBM E-score” value is reported as 0.234.
In the case of CGCAGACA, the “PBM E-score” value is reported as 0.122.
In the case of TAACTGAA, the “PBM E-score” value is reported as -0.0483.
In the case of AATAGCGG, the “PBM E-score” value is reported as -0.0047.
In the case of ATTAATAC, the “PBM E-score” value is reported as 0.199.
With CGGCTCCA the “PBM E-score” value was -0.0781.
For ACCGCGCG, the “PBM E-score” value was 0.225.
With ACACCGCC the “PBM E-score” value was 0.0284.
With AAGCACAG the “PBM E-score” value was 0.0641.
With GTACTTCA the “PBM E-score” value was 0.251.
With AGATGGGA the “PBM E-score” value was -0.204.
GGACAGAA was tested, and the “PBM E-score” value was 0.0717.
CTCGCTGA was tested, and the “PBM E-score” value was 0.0202.
With CCTATTAC the “PBM E-score” value was -0.0089.
For TGTTATAA, the “PBM E-score” value was 0.253.
For ACGCCCAT, the “PBM E-score” value was -0.0524.
In the case of AATTTTGT, the “PBM E-score” value is reported as 0.143.
GGCTGGTA was tested, and the “PBM E-score” value was -0.18.
CCGTAATC was tested, and the “PBM E-score” value was 0.143.
For AAACATAC, the “PBM E-score” value was -0.123.
AATAGCGC was tested, and the “PBM E-score” value was 0.269.
With GTTGGAGA the “PBM E-score” value was -0.0985.
For CCTTACTA, the “PBM E-score” value was 0.211.
TATAGTAA was tested, and the “PBM E-score” value was 0.294.
With GTGCATCA the “PBM E-score” value was 0.128.
In the case of CATGCGCG, the “PBM E-score” value is reported as 0.202.
For CGTTGGAC, the “PBM E-score” value was -0.137.
In the case of AGCAACGG, the “PBM E-score” value is reported as 0.0958.
For GGTTAGAA, the “PBM E-score” value was -0.111.
For GTTATTCA, the “PBM E-score” value was 0.251.
In the case of ACGGATAA, the “PBM E-score” value is reported as 0.0973.
For CCCGCGCG, the “PBM E-score” value was 0.298.
AGGTGCAA was tested, and the “PBM E-score” value was -0.0504.
With CAAATATG the “PBM E-score” value was 0.135.
ACCTTTAG was tested, and the “PBM E-score” value was -0.142.
For ATTCCCTG, the “PBM E-score” value was 0.117.
CGCGATTA was tested, and the “PBM E-score” value was 0.187.
With ACCATCTG the “PBM E-score” value was -0.0991.
With GCAATACC the “PBM E-score” value was -0.0457.
ACTTAGTG was tested, and the “PBM E-score” value was -0.142.
For GCGTTAAC, the “PBM E-score” value was 0.257.
In the case of TCTTCAAA, the “PBM E-score” value is reported as -0.0389.
For GACTAACA, the “PBM E-score” value was 0.218.
In the case of AAGTCCTG, the “PBM E-score” value is reported as -0.138.
For CCAATTTC, the “PBM E-score” value was 0.105.
For ACTAAAAC, the “PBM E-score” value was 0.116.
For CATTACTC, the “PBM E-score” value was 0.0943.
For GCTTACTA, the “PBM E-score” value was 0.426.
With ATATTTGC the “PBM E-score” value was 0.306.
With AGCGAAAA the “PBM E-score” value was -0.0296.
GCCCTAAA was tested, and the “PBM E-score” value was -0.269.
For AGCGCGCC, the “PBM E-score” value was 0.082.
For GATATATC, the “PBM E-score” value was 0.211.
GTATGATA was tested, and the “PBM E-score” value was 0.23.
With GCGCTTAC the “PBM E-score” value was 0.299.
CTGCTCAC was tested, and the “PBM E-score” value was -0.0643.
In the case of AGAACAAA, the “PBM E-score” value is reported as 0.247.
ACACGAAG was tested, and the “PBM E-score” value was 0.0492.
GCGAGTTA was tested, and the “PBM E-score” value was 0.0928.
In the case of ATTCCGCA, the “PBM E-score” value is reported as -0.0887.
In the case of CAAAGAGA, the “PBM E-score” value is reported as -0.113.
For GTTGACTA, the “PBM E-score” value was 0.0212.
In the case of ATGAATCA, the “PBM E-score” value is reported as 0.0957.
In the case of AAAGCGCA, the “PBM E-score” value is reported as -0.0636.
With AGTGATGC the “PBM E-score” value was -0.0338.
For AACACGTG, the “PBM E-score” value was 0.217.
In the case of AGTAATAC, the “PBM E-score” value is reported as 0.21.
In the case of ATAAGATC, the “PBM E-score” value is reported as 0.0938.
In the case of CTACTGCC, the “PBM E-score” value is reported as -0.162.
In the case of ATTTGGAG, the “PBM E-score” value is reported as -0.204.
GCCTTCAA was tested, and the “PBM E-score” value was 0.0307.
For AGATGAAA, the “PBM E-score” value was 0.02.
With ATGATATA the “PBM E-score” value was -0.027.
In the case of ACGTTGGG, the “PBM E-score” value is reported as 0.0171.
For CACGAGCC, the “PBM E-score” value was -0.209.
With AAACAATA the “PBM E-score” value was 0.251.
With ATATTTGG the “PBM E-score” value was 0.146.
GCTGACCC was tested, and the “PBM E-score” value was -0.145.
